# Assay outcomes as filed in PubChem BioAssay.
# This is a sample that favours compounds with a hit; in the whole collection about 0.84% have one here.
# SRC1 TRFRET art = TR-FRET detection interference compounds, primary screen, artefact control for PPARgamma SRC-1 recruitment agonists, biochemical, TR-FRET emission ratio | TR-FRET detection artefact counter-screen; stronger effect = higher value | TR-FRET ratio at 8 µM | actives 0.34% (n = 99,000) | AID 1051, 2008; in the data active means TR-FRET ratio above about 2300
# PPARg SRC-1 ag = PPARgamma agonists recruiting SRC-1 coactivator, primary screen, biochemical. Peroxisome proliferator-activated receptor gamma (Homo sapiens), P37231. PPARgamma-SRC-1 coactivator recruitment biochemical assay. activation, % at 8 µM. actives 0.41% (n = 200,000). AID 631, 2007; in the data active means activation above about 19%;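 further: 0% = DMSO and 100% = reference agonist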
# Target sequence (P37231 whole entry, looked up): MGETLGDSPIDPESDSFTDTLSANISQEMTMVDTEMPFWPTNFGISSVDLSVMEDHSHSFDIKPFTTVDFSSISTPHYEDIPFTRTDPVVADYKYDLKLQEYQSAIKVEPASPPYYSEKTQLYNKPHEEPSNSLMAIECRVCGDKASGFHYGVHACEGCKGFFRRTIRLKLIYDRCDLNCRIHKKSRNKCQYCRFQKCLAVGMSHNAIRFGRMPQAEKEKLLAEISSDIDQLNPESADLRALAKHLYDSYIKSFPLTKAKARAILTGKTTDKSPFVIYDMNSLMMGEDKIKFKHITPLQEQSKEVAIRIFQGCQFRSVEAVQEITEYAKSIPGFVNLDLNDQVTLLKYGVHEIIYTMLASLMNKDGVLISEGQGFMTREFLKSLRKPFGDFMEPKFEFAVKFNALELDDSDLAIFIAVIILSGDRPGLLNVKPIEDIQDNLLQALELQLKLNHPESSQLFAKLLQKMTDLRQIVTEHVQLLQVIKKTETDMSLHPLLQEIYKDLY
# PPARg SRC2 recr = agonists of PPARg-SRC-2 recruitment, primary screen, biochemical, HTS | PPARgamma LBD-SRC-2 recruitment | activation, % at 8 µM | actives 0.34% (n = 200,000) | AID 1032, 2008; in the data active means activation above about 22%;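 further: 0% = vehicle and 100% = reference agonist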
# SRC2 TRFRET art = TR-FRET signal artefacts, primary screen, artefact control for PPARgamma SRC-2 agonist project, biochemical. TR-FRET artefact counter-screen; stronger effect = higher value. actives 0.4% (n = 200,000). TR-FRET ratio at 8 µM. AID 1049, 2008
# PPARg SRC-3 ag = PPARgamma agonists recruiting SRC-3 coactivator, primary screen, biochemical | Peroxisome proliferator-activated receptor gamma (Homo sapiens), P37231 | biochemical PPARgamma/SRC-3 coactivator recruitment assay | activation, % at 8 µM | actives 0.26% (n = 200,000); in the data active means activation above about 23%;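 further: 0% = DMSO and 100% = reference agonist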
# SRC3 TRFRET art = TR-FRET detection interference compounds, artefact control for PPARgamma SRC-3 recruitment agonists, biochemical, TR-FRET ratio; AID 1048, 2008; TR-FRET artefact counter-screen, PPARgamma/SRC-3 format; stronger effect = higher value; actives 0.39% (n = 99,000); TR-FRET ratio at 8 µM
# * marks the source's active call; other numbers are inactive results; . = not tested or not shown. Unless noted, no stated cut-off is given here; in the data, active means TR-FRET ratio above about 2000; inactive means the rest.
SMILES,SRC1 TRFRET art,PPARg SRC-1 ag,PPARg SRC2 recr,SRC2 TRFRET art,PPARg SRC-3 ag,SRC3 TRFRET art
CC(C)Cc1nc2sc3c(NCc4ccco4)ncnc3c2c2c1COC(C)(C)C2,.,4.1,105.8*,4130*,2.1,.
Cc1ccc(-c2csc(NC(=O)c3cccc(S(=O)(=O)N4CCN(C)CC4)c3)n2)cc1,1995,3.5,5.2,1523,-4.3,1730
COc1ccc(NC(=O)NCc2ccc3c(c2)OCO3)cc1,1783,-1.2,5.3,1486,-0.7,1563
CCSc1ncc(/C=N/Nc2ccc(F)cc2)n1C,.,4.5,6.6,1691,19.7,.
CCOc1ccc(N=C2NN=C(c3cc(C)n(CC4CCCO4)c3C)CS2)cc1 (stereo not drawn),1953,21.8*,2.5,1711,1.6,1828
COc1cccc(C2C(C(=O)c3ccco3)=C(O)C(=O)N2CCN(C)C)c1OC (stereo not drawn),1861,-5.4,1.8,1493,-0.4,1530
CCOc1ccc(-c2csc(NNC3=NCCCCC3)n2)cc1,2430*,22.9*,4.6,1444,4.8,1370
CCN1CCC2(CC1)N=C(c1ccc(F)cc1)C(=S)N2,1797,5.9,13.6,1979*,2.6,1803
c1ccc(-c2oc3ncnc(NCCCN4CCOCC4)c3c2-c2ccccc2)cc1,.,24.3*,1.1,1628,7.4,.
O=C(COC(=O)c1cc(-c2ccc(Cl)s2)nc2ccccc12)NCc1ccco1,.,13.2,19.2,1744,18.0,.
Cc1n[nH]c(=O)nc1NC1CCCCC1,.,2.0,6.3,1639,1.3,.
O=C(c1cc(-c2ccccn2)nc2c(Cl)cccc12)N1CCN(C(=O)C2CCCO2)CC1 (stereo not drawn),.,5.1,0.7,1733,-0.3,.
CCn1c(SCC(=O)Nc2ccc3c(c2)OCCO3)nnc1-c1c[nH]c2ccccc12,1771,-1.1,8.9,1669,1.5,1558
CC(C)c1ccccc1NC(=O)c1ccccc1NC(=O)C1CCCCC1,1653,-4.3,-0.3,1404,-2.2,1518
COc1ccc(S(=O)(=O)N2CCCCCC2)cc1N(C)S(=O)(=O)c1ccccc1,1690,2.4,-7.4,1535,-2.2,1519
CC(C)c1nnc(NC(=O)c2c(O)c3cccc4c3n(c2=O)CCC4)s1,.,-3.3,-3.8,1526,-11.5,.
COc1ccc(OC)c(S(=O)(=O)N2CCCC(C)C2)c1 (stereo not drawn),.,6.3,15.4,1682,0.0,.
CCOc1ccccc1NC(=O)CSc1ncnc2c1oc1ccccc12,.,10.9,6.5,1627,-0.1,.
Cc1ccc(NC(=O)CSc2nnc(-c3ccccc3Br)o2)cc1C,.,3.7,2.2,1535,23.4,.
Cc1ccc(S(=O)(=O)C(C)C(=O)NCCS(=O)(=O)c2ccc(Cl)cc2)cc1 (stereo not drawn),1894,2.3,5.5,1698,3.9,1719
O=Cc1sc(N2CCOCC2)nc1-c1ccccc1,2073,1.6,4.2,1731,14.2,2197*
CN(C)CCCN(C(=O)c1ccc(N2C(=O)CCC2=O)cc1)c1nc2c(F)cccc2s1,2031,21.8*,7.3,1737,1.6,1580
CCN(CC)CCN(Cc1cc2cc3c(cc2[nH]c1=O)OCCO3)C(=O)NC1CCCCC1,.,19.2*,-1.7,1649,2.8,.
C=CCn1c(=O)c2ccccc2n2c(SCC(=O)c3ccccc3)nnc12,.,8.3,1.1,1556,27.3*,.
O=C(Nc1nc(-c2ccc(S(=O)(=O)N3CCOCC3)cc2)cs1)c1ccccc1,.,11.1,-1.0,2397*,9.8,.
SMILES,SRC1 TRFRET art,PPARg SRC-1 ag,PPARg SRC2 recr,SRC2 TRFRET art,PPARg SRC-3 ag,SRC3 TRFRET art
COC(=O)c1c(NC(=S)Nc2ccc(C(=O)N3CCOCC3)cc2)sc2c1CCC2,2132,17.8,13.3,1929,9.2,2231*
N#Cc1c(NC(=O)c2ccccc2Cl)n(Cc2ccccc2)c2nc3ccccc3nc12,1811,20.6*,13.2,1663,62.1*,1498
CC(C)COC(=O)N1CCCC1C(=O)Nc1nccs1 (stereo not drawn),.,3.4,2.2,1522,3.8,.
CS(=O)(=O)N(CC(=O)NCc1ccncc1)Cc1ccc(Cl)cc1,.,-5.4,4.6,1331,27.9*,.
COc1cccc(C2=NCCc3cc4c(cc32)OCO4)c1OC,1702,2.2,4.6,1481,1.2,1576
Cc1ccc(-c2csc3ncnc(-n4nnc5ccccc54)c23)cc1,1803,-5.2,-8.1,1648,3.1,2064*
COc1cccc(C(=O)Nc2nc(-c3ccc(S(=O)(=O)N4CCOCC4)cc3)cs2)c1,.,0.4,3.9,2385*,16.0,.
O=C(c1cc(COc2ccc(F)cc2Cl)on1)N1CCCC(OCc2cccnc2)C1 (stereo not drawn),1769,3.6,39.5*,2120*,3.8,1623
c1ccc(CNc2ncnc3sc4c(c23)CCCC4)nc1,1952,2.4,5.6,1584,2.1,1621
Cc1ccc(-c2csc3ncnc(SCC(=O)NCc4ccc5c(c4)OCO5)c23)cc1,.,5.5,1.8,2614*,11.9,.
CC(=O)Nc1cccc(NC(=O)c2ccc(C)c([N+](=O)[O-])c2)c1,2324*,9.3,5.0,1815,3.0,1862
CCCCNC(=O)CSc1nc2ccccc2n1S(=O)(=O)c1ccc(Br)cc1,1765,5.0,11.4,1974*,-1.8,1649
Oc1c(Cl)cc(Cl)cc1CNc1ccc(Br)cn1,.,1.9,0.3,1523,-4.4,.
CNc1ncnc2sc(-c3ccccc3)cc12,2133,-1.9,-4.7,1590,-0.3,1461
C#CCSc1nnc(-c2ccccc2)c(=O)[nH]1,.,3.7,22.5*,1756,9.3,.
CCOC(=O)Cc1csc(NC(=O)c2csc(C)c2)n1,.,-1.7,14.2,1419,-2.5,.
CC(Cc1n[nH]c(=S)o1)c1ccccc1 (stereo not drawn),1951,0.2,0.0,1603,-0.9,1437
N#CC1=C(N)SC(N)=C(C#N)C1C1CC=CCC1 (stereo not drawn),.,-6.5,4.9,1733,9.2,.
O=S(=O)(c1ccccc1)N1CCN(c2nc(-c3cccs3)nc3ccccc23)CC1,1800,1.8,6.0,1678,-0.2,1537
CCCCn1c(NC(=O)c2ccccc2Cl)c(C#N)c2nc3ccccc3nc21,.,13.4,21.8,1951,23.1,.
O=C(c1ccc(Cn2c(=S)[nH]c3cc4c(cc3c2=O)OCO4)cc1)N1CCN(c2ccccc2)CC1,2110,18.1,-0.8,1767,2.0,1780
COc1cc2c(cc1OC)C(c1ccc3c(c1)OCO3)CC(=O)N2 (stereo not drawn),.,-3.3,2.0,1324,0.9,.
COc1ccccc1C(=O)Nc1cccc(-c2cn3ccsc3n2)c1,.,3.4,5.6,1580,27.6*,.
